# In the library only some 4% were active in any assay of this set; here they are far more common.
# HIF-2a block: blocks HIF-2a reporter activity | 786-0 RCC cells HIF-2a reporter, luciferase luminescence, overnight | inhibition, % at 18.8 µM | 360,000 tested, 0.72% active;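 active = inhibition of the luminescence signal of 40% or more relative to plate controls, in a single-dose primary screen at 18.75 µM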
# EBV LMP1 NFkB: inhibitors of Epstein-Barr LMP1-induced NF-kappaB reporter | LMP1-induced NF-kappaB luciferase reporter cells, luminescence | inhibition, % at 12.5 µM | 350,000 tested, 0.69% active | AID 504558; in the data active = inhibition above about 41%
# TWEAK Fn14 block: inhibitors of TWEAK-Fn14 interaction signaling. AID 1159606. TWEAK-stimulated Fn14 reporter cells, luciferase luminescence, 8 h. 360,000 tested, 2% active. inhibition, % at 10 µM; in the data active = inhibition above about 50%
# TROY signal inh: inhibitors of TROY-dependent NF-kB signaling | inhibition, % at 10 µM | Q293 LMP1-TROYcd NF-kB luciferase reporter, 4 h | 360,000 tested, 0.98% active;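 active = compounds whose plate-normalised and pattern-corrected inhibition of the luciferase reporter signal at the single screening dose is 50% or more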
# MITF TRPM1 inh: reduces MITF-dependent TRPM1 promoter luciferase signal. 330,000 tested, 0.83% active. AID 488899. SK-MEL-5 TRPM1 promoter luciferase, 24 h. inhibition, % at 12.5 µM;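 active = mean inhibition across replicates of 60% or more, whatever share of single replicates reaches that level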
# Peg3 promoter: reduces Peg3 promoter-driven luciferase expression in HeLa; inhibition, % at 20 µM; HeLa PEG-Prom luciferase reporter, luminescence, overnight; 360,000 tested, 1.7% active;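 active = inhibition of at least 50% at 20 µM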
# A number is an active result; - = inactive; . = no result given.
SMILES,HIF-2a block,EBV LMP1 NFkB,TWEAK Fn14 block,TROY signal inh,MITF TRPM1 inh,Peg3 promoter
Oc1ccccc1C=NN1CCCCCC1,-,-,-,-,-,-
COc1cccc(N2CC(=O)N(NC(=O)c3sc4nc(C)cc(C)c4c3N)CC2=O)c1,-,-,-,-,-,-
O=C(CN1CCN(S(=O)(=O)/C=C/c2ccccc2)CC1)NCC(F)(F)F,-,-,-,-,-,-
CCN(CC)c1ccc(C(=C2C=CC(=[N+](CC)CC)C=C2)c2ccc(N(CC)CC)cc2)cc1,97,-,103,91,.,106
O=C(NC(=S)Nc1cc([N+](=O)[O-])ccc1O)c1ccc2c(c1)OCO2,-,-,70.9,69.9,-,-
CCN(CC)S(=O)(=O)c1ccc(C)c(NC(=O)CN(C)C)c1,-,-,-,53,-,-
c1ccc(-c2sc3ccccc3c2-c2ccc(OCCN3CCCC3)cc2)cc1,-,-,-,-,-,93
COc1ccc(C(=O)Nc2ccccc2-c2nnn(CC(N)=O)n2)cc1,-,-,-,-,-,-
CC(C)C[C@@H](CN1CCCC1CN1C(=S)NC[C@@H]1Cc1ccc(O)cc1)N1C[C@H](Cc2ccc(O)cc2)N(CC2CCCCCC2)C1=S (stereo not given in full),-,-,-,-,-,91.2
Nc1nc(N)c2cc(Sc3ccc(Cl)cc3)ccc2n1,-,-,-,-,.,104
CC(=O)NCc1ccc(C(=O)CCl)s1,-,-,-,-,-,69
COC(=O)[C@]12CCCCC=C1N(CCC1=CCCCC1)C(=O)[C@H](CC(=O)NCCCN1CCCC1=O)C2,-,.,-,-,.,.
CCn1c2ccccc2c2cc(/C=N/NC(=O)c3cccc(C)c3)ccc21,-,88,-,-,-,-
CC(=NNC(=S)N1CCC1)c1ccccn1,-,50,-,-,69,-
CN(Cc1nccs1)C(=O)C1CCC(=O)N(CCCc2ccccc2)C1 (stereo not given),-,-,-,-,-,-
OC(CNCCc1ccccc1)COc1ccc(OCC(O)CNCCc2ccccc2)cc1 (stereo not given),-,-,-,-,84.1,102.1
CC(=O)c1cccc(OC(=O)C2=CC=CN3CCS(=O)(=O)N=C23)c1,-,-,-,-,-,-
O=C(NC(=Nc1nc2ccccc2o1)NC(=O)c1ccccc1)c1ccccc1,-,-,-,-,-,-
CCOC(=O)C1(C)CCN1C(=O)c1ccccc1OC(F)(F)F (stereo not given),-,.,-,-,.,-
CC(C)c1nnc(NC(=O)c2ccc(N3C(=O)CCC3=O)cc2)s1,-,86,-,-,-,-
COc1ccc(NC(=O)CCCN2C(=O)/C(=C\c3ccco3)SC2=S)cc1,61,-,-,-,-,-
N#Cc1cc(-c2ccccc2)nc(Oc2ccc(Cl)cc2)n1,-,-,50,-,-,-
CC(C)Cn1cnc2c1c(=O)n(CC(=O)NC(=O)NC(C)(C)C)c(=O)n2Cc1ccccc1,-,-,-,-,-,-
Cc1ccc(SCC(=O)NC2CCS(=O)(=O)C2)cc1C (stereo not given),-,-,-,-,-,-
CNS(=O)(=O)c1ccc(NC(=O)c2ccccn2)cc1,-,-,-,-,-,-
SMILES,HIF-2a block,EBV LMP1 NFkB,TWEAK Fn14 block,TROY signal inh,MITF TRPM1 inh,Peg3 promoter
CC(=NNC(=S)N1CC2CCC(CC2)C1)c1cccc(C)n1,-,79,-,-,-,-
CCOC(=O)c1sc(NC(=O)Nc2ccccc2)cc1C,-,-,-,-,-,-
O=C(Nc1ccccc1N1CCOCC1)c1ccc([N+](=O)[O-])o1,-,-,-,-,-,-
CCOC(=O)c1ccc(-n2c(CN3CCN(CC)CC3)nc3ccc([N+](=O)[O-])cc3c2=O)cc1,-,-,-,-,-,-
Cn1c(=O)n(C)c2cc([N+](=O)[O-])c(N3CCN(S(=O)(=O)c4ccc(C(C)(C)C)cc4)CC3)cc21,-,-,54,-,-,-
COc1cc(OC)cc(C(=O)N2CCCc3ccccc32)c1,-,-,52,-,-,-
CC(C)(C)c1ccc(NC(=O)N2CCN(c3ccc([N+](=O)[O-])cn3)CC2)cc1,-,-,58.8,-,-,-
CC1Cc2ccccc2N1C(=O)Cn1nnc(-c2ccccc2NC(=O)C2CCC2)n1 (stereo not given),-,-,-,59,-,-
CC[C@@]1(C(=O)OC)N[C@H](CN(C)S(=O)(=O)c2ccc(C(C)(C)C)cc2)[C@@H]2C(=O)N(C)C(=O)[C@@H]21,-,-,-,-,-,-
COc1ccc(/C=C/C(=O)OCC(=O)NCc2ccco2)cc1OC,-,56,-,-,-,-
Cc1ccccc1CC(=O)Nc1ccc(C(=O)N2CCCC2)cc1,-,-,-,-,-,-
CN(Cc1ccccc1)C(=O)c1ccc(NC(=O)Cc2ccc(NC(=O)C3CCN(C(=O)CCc4ccccc4)CC3)cc2)cc1,-,-,-,-,-,-
Cc1ccc2c(N)c(C)ccc2c1,-,-,-,-,-,-
Cc1cc(NC(=O)CCCN2C(=O)/C(=C/c3ccccc3Cl)SC2=S)no1,-,-,-,-,-,-
Cc1ccc(/C=N/NC(=O)c2ccccn2)s1,-,-,51,-,-,-
CC(C)c1ccc2[nH]c(O)c(N=NC(=O)c3cccc(S(=O)(=O)N4CCCCC4)c3)c2c1,-,-,55,-,-,-
COc1ccccc1CNc1nc(NCc2ccccc2OC)c2sccc2n1,-,.,-,57,.,58
NC(=O)CC(NC(=O)Cc1cccc2ccccc12)c1ccc(NCc2ccc(F)cc2)c([N+](=O)[O-])c1 (stereo not given),-,52,-,-,-,-
O=C(NC(=S)Nc1ccc(Oc2ccccc2)cc1)c1ccc(Cl)cc1,-,-,-,-,-,-
CC(C)(C)n1nc2c(c1NC(=O)c1ccc(Cl)c([N+](=O)[O-])c1)CS(=O)(=O)C2,-,-,54,-,-,-
O=C(NC1=NCCS1)c1ccccc1,-,-,-,-,-,-
O=C1/C(=C\c2ccc(O)cc2)SC(=S)N1Cc1ccccc1,-,-,-,-,-,-
COC(=O)/C(=C/c1cccnc1)NC(=O)c1ccccc1,-,-,-,-,-,-
COc1ccc(C(C(=O)NC2CCCC2)N(Cc2cccnc2)C(=O)c2snc(C(N)=O)c2N)cc1 (stereo not given),-,-,-,-,-,-
c1ccc(COc2ncnc3c2ncn3CCCNCC(c2ccccc2)c2ccccc2)cc1,-,-,-,-,.,100
Cc1ccc(-c2csc3nc4c5ccccc5c(NCCCN(C)C)nn4c(=O)c23)cc1,-,-,-,-,84.9,109.3
O=c1[nH]c(=O)n(Cc2ccco2)c2c1C(C(F)(F)F)(C(F)(F)F)N=C(CCC1CCCCC1)N2,-,-,-,-,-,-
COC(=O)CSc1ncnc2c1sc1nc3c(cc12)COC(C)(C)C3,-,51,-,-,-,-
O=C(Nc1cccc(-c2csc(Nc3ccc(Cl)cc3)n2)c1)c1cc([N+](=O)[O-])cc(C(F)(F)F)c1,-,-,50.7,-,-,-
Cc1ccc(/C=C2/SC(=S)N(CCCC(=O)Nc3cc([N+](=O)[O-])ccc3O)C2=O)cc1,65,-,-,-,-,-

# Screens from PubChem BioAssay.
